PI5P4Ka inh: inhibitors of human PI5P4K alpha | P48426 | PI5P4Kalpha enzyme, ADP-Glo luminescence, 60 min; hits give low values | max response, % | hit rate 1.2% among 330,000 | AID 652105; active = max response of -50% or lower; inconclusive = between -30% and -50%; inactive = -30% or higher; also: value at the top dose of about 77 µM; % is scaled to controls: 0 for no effect and ±100 for the full control effect
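PI5P4Kalpha ADP-Glo assay; 5 microM ATP final; 60 min RT reaction; HEPES pH 7.4/EGTA/CHAPS, 5% DMSO; controls lacking substrate or enzyme; luminescent end-point.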
HP1b chromo inh: inhibitors of HP1-beta chromodomain binding to methylated histone tails. Potency, µM (titrated, usually from 114 µM), without a hit: top-dose activity change, negative = inhibition, usual class: inhibitors. hit rate 0.56% among 390,000. AID 540317. AlphaScreen HP1-beta / biotin-H3K9me3 peptide binding; also: potency is read from the fitted curve at half-maximal effect; nearly all actives have a fitted effect of over 70% in size
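HP1-beta protein (50 nM final) preincubated 30 min at room temperature with biotinylated H3(1-18)K9me3 peptide (50 nM) in PBS pH 7.4, 0.01% Tween-20, then compound added for 30 min. AlphaScreen streptavidin donor/nickel chelate acceptor beads (10 ug/mL final), 30 min dark, luminescence read.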
PLK1 PBD inh: blocks phosphopeptide binding to human PLK1 polo-box domain | P53350 | Plk1 PBD binding of FITC phosphopeptide, fluorescence polarization | Potency, µM, without a hit: max response, negative = inhibition, hits mostly inhibitors | hit rate 2.8% among 360,000 | AID 720504; also: potency is read from the fitted curve at half-maximal effect; series mostly up to about 57 µM; % is scaled to controls: 0 for no effect and ±100 for the full control effect; nearly all actives have a fitted effect of over 65% in size
JMJD2A Tudor: blocks the human JMJD2A Tudor domain; O75164; AlphaScreen JMJD2A-Tudor / H3K4me3 peptide binding; Potency, µM (doses to about 114 µM), for inactives: at the top dose activity change, negative = inhibition, hits mostly inhibitors; hit rate 4.4% among 390,000; also: potency is read from the fitted curve at half-maximal effect; % is scaled to controls: 0 for no effect and ±100 for the full control effect; nearly all actives have a fitted effect of over 50% in size
BAZ2B inh: BAZ2B (human) inhibition | Q9UIF8 | AlphaScreen BAZ2B-H3K14Ac peptide displacement | Potency, µM (top dose mostly 114 µM), for inactives: at the highest dose activity change, negative = inhibition, hits mostly inhibitors | hit rate 4.4% among 360,000 | AID 504333; also: potency is read from the fitted curve at half-maximal effect; % is scaled to controls: 0 for no effect and ±100 for the full control effect; nearly all actives have a fitted effect of over 60% in size
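AlphaScreen displacement of biotin-H3(5-23)K14Ac peptide (50 nM final) from BAZ2B (50 nM final) in PBS pH 7.4, 0.01% Tween-20; complex preformed 30 min RT, then compounds (top 110 uM) 30 min RT, beads 20 min dark.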
KAT2A inh: GCN5L2 (KAT2A) acetyltransferase inhibition; GCN5L2 HAT assay, ThioGlo1 CoA-SH fluorescence; Potency, µM (titrated, usually from 58.9 µM), without a hit: top-dose activity change, negative = inhibition, usual class: inhibitors; hit rate 0.21% among 390,000; AID 504327; also: potency is read from the fitted curve at half-maximal effect; % is scaled to controls: 0 for no effect and ±100 for the full control effect
Target sequence (Q92830 whole entry, looked up): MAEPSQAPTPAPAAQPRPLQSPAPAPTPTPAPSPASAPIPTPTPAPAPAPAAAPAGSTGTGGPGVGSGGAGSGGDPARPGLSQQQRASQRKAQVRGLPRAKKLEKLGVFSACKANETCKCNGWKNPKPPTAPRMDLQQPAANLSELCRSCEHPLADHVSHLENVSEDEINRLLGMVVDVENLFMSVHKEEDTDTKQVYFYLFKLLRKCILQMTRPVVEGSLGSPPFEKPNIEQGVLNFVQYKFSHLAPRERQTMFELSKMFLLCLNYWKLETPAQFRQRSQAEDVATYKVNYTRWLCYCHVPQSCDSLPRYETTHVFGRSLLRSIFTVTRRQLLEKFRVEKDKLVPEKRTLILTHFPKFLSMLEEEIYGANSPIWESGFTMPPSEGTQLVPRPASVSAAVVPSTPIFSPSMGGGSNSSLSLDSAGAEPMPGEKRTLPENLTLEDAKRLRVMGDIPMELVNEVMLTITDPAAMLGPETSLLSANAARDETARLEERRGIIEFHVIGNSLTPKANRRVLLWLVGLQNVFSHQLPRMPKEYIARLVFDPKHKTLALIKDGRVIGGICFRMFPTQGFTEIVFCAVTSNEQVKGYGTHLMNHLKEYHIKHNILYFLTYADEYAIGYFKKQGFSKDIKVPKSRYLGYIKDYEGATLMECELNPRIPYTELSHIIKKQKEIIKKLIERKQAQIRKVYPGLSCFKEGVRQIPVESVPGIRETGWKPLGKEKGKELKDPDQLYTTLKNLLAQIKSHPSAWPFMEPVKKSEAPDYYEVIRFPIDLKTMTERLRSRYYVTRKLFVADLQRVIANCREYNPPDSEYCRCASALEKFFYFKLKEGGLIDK
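qHTS, 1536-well. 20nM enzyme, pH 7.5 HEPES/EDTA/Tween-20 buffer; 15 min compound preinc., RT. Start: 75uM H3(1-25), 70uM AcCoA, 50uM ThioGlo1. Read Ex340/Em540 at t=0 (autofluorescence flag) and t=20 min.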
The depositor's hits bear a star; [ ] = dose if it differs, or a comment. Hits are enriched below; roughly 7% of the tested compounds scored in any of these assays. Unless noted, calls follow the shape of the dose curve; as a rule, active = well fitted curve in the direction sought with a large enough effect; inconclusive = small, poorly fitted or top-dose-only effect, or another doubt; inactive = no such curve, though single readings can be large; an effect the other way counts as inactive or inconclusive.

How did CCC(C)C(NC(=O)C1CCC(C)CC1)C(=O)Nc1ccc(OC)cc1 (centres undefined) do in these assays?
PI5P4Ka inh: -12.0; HP1b chromo inh: -13.7%; PLK1 PBD inh: 29.9µM*; JMJD2A Tudor: -35.6%[57.1 µM]; BAZ2B inh: -9.6%; KAT2A inh: -2.7%

How did O=Cc1c(Sc2ccccc2)nc2ccccn2c1=O do in these assays?
PI5P4Ka inh: inconclusive; HP1b chromo inh: -12.8%; PLK1 PBD inh: 3.36µM*; JMJD2A Tudor: -28.8%[11.4 µM]; BAZ2B inh: -18.0%; KAT2A inh: -4.7%[0.501 µM]

How did COc1cccc(NC(=S)N2CCC(c3ccc(C)cc3)C2)c1 (centres undefined) do in these assays?
PI5P4Ka inh: 0.0; HP1b chromo inh: 13.0%; PLK1 PBD inh: -20.0%; JMJD2A Tudor: -17.6%; BAZ2B inh: -13.5%; KAT2A inh: 0.8%

Results for COC(=O)c1ccc2nc(-c3ccc(F)cc3)c(Cc3cccc(F)c3)n2c1 ?
PI5P4Ka inh: -1.5; PLK1 PBD inh: 16.7%

Results for Cc1ccc(-n2ncc(-c3n[nH]c(=S)o3)c2N)cc1C ?
PI5P4Ka inh: -75.5*; PLK1 PBD inh: -19.9%

Results for CCN(c1ccc(C)cc1C)S(=O)(=O)c1nnc(NC(=O)CC(C)C)s1 ?
HP1b chromo inh: 30.6%; JMJD2A Tudor: -5.3%; BAZ2B inh: -1.3%; KAT2A inh: -1.5%

How did COc1ccc(N=C2NC(=O)CS2)c([N+](=O)[O-])c1 do in these assays?
PI5P4Ka inh: -1.2; HP1b chromo inh: 12.7%; PLK1 PBD inh: 26.7µM*; JMJD2A Tudor: -19.6%; BAZ2B inh: -27.9%; KAT2A inh: 19.9%

Results for Cc1cc(C)c(S(=O)(=O)Nc2ccc(-c3cn4ccccc4n3)cc2)c(C)c1 ?
PI5P4Ka inh: 0.4; HP1b chromo inh: -10.3%; PLK1 PBD inh: 0.3%; JMJD2A Tudor: inconclusive; BAZ2B inh: inconclusive; KAT2A inh: -4.2%

Results for Cc1ccccc1COc1ccc(-c2nnn(CC(=O)O)n2)cc1 ?
PI5P4Ka inh: 0.3; HP1b chromo inh: -2.9%; PLK1 PBD inh: inconclusive; JMJD2A Tudor: -13.6%; BAZ2B inh: inconclusive; KAT2A inh: -3.6%

How did CCOC(=O)CSc1nc(-c2ccccn2)ncc1OC do in these assays?
PI5P4Ka inh: 2.7; HP1b chromo inh: 27.1%; PLK1 PBD inh: -12.2%; JMJD2A Tudor: 70.8µM*; BAZ2B inh: 25.1µM*; KAT2A inh: -12.6%

How did Cc1ccc(C(c2nnnn2CC2CCCO2)N2CCN(C(=O)c3ccco3)CC2)cc1 (centres undefined) do in these assays?
PI5P4Ka inh: 0.8; HP1b chromo inh: 40.5%; PLK1 PBD inh: -0.8%; JMJD2A Tudor: -3.8%; BAZ2B inh: -35.1%; KAT2A inh: -11.9%

How did Cc1ccc(NC(=O)CN2C(=O)CCc3ccccc32)cc1C do in these assays?
HP1b chromo inh: -19.1%; JMJD2A Tudor: inconclusive; BAZ2B inh: 79.4µM*; KAT2A inh: -19.0%

How did N#CC1=C(N)OC2=C(CC/C2=C\c2ccccc2Cl)C1c1ccccc1Cl (centres undefined) do in these assays?
PI5P4Ka inh: -1.4; HP1b chromo inh: 7.5%; PLK1 PBD inh: 20.5%; JMJD2A Tudor: inconclusive; BAZ2B inh: inconclusive; KAT2A inh: 1.6%

Results for O=C(Nc1sc2c(c1C(=O)NCc1ccco1)CCCC2)c1cc(=O)c2cc(Cl)ccc2o1 ?
HP1b chromo inh: 14.1%; JMJD2A Tudor: -8.0%; BAZ2B inh: -3.9%; KAT2A inh: -0.1%

How did COc1cc(N)ccc1Nc1c2ccccc2nc2ccccc12 do in these assays?
PI5P4Ka inh: -54.9*; PLK1 PBD inh: -8.1%

Results for CCOC(=O)N1CCN(C(=O)Nc2sc3nc4n(c(=O)c3c2C)CCC(C)CC4)CC1 (centres undefined) ?
HP1b chromo inh: 9.0%; PLK1 PBD inh: -17.4%; JMJD2A Tudor: -28.7%; BAZ2B inh: -34.7%; KAT2A inh: -10.3%

Results for COc1ccc(N2CCN(C(=O)c3ccc(N(C)S(=O)(=O)c4ccc(OC)cc4)cc3)CC2)cc1 ?
PI5P4Ka inh: inconclusive; HP1b chromo inh: inconclusive; PLK1 PBD inh: 13.4µM*; JMJD2A Tudor: 17.8µM*; BAZ2B inh: inconclusive; KAT2A inh: -0.4%

Compound activity from PubChem BioAssay.
